Laboratory results as given in PubChem BioAssay (Tox21).
Values joined by “and” are separate entries in the source; they are usually repeats but may differ in a detail not shown here. Identical values can stand only once. Records with an inconclusive call do not appear. A call without a number means that no potency is given here. Where a structure was tested more than once in an assay, its records may differ in their call. Active and inactive are the calls of the source. The call rests on the fitted dose curve; in most records, active means well fitted inhibition curve with a large enough effect in the repeat runs; inconclusive means weak or mixed curves, or effect the other way; inactive means no such curve, though single readings can be large or run the other way.

What follows are compounds tested against Nuclear receptor ROR-gamma (Homo sapiens) (UniProt P51449) (assay: qHTS assay to identify small molecule antagonists of the retinoid-related orphan receptor gamma (ROR-gamma) signaling pathway (AID 1159521; further: nearly all actives have a fitted effect of over 50% in size; on activity change, negative = inhibition: top concentration of the series differs between compounds)). Conditions: Tet-on RORgamma CHO cells, RORE-luciferase, 16 h; series mostly up to 92.4 µM.
Source text: U.S. Tox21 Program National Center for Advancing Translational Sciences [NCATS] NIH Chemical Genomics Center [NCGC] U.S. Environmental Protection Agency [EPA] National Institutes of Environmental Health Sciences [NIEHS] National Toxicology Program [NTP] U.S. Food and Drug Administration [FDA] Tox21 Assay Overview: Nuclear steroid hormone receptors are involved in many biological processes including inflammatory responses, cell proliferation, and apoptosis. Environmental factors or compounds disrupting these nuclear receptor pathways and gene expression may promote susceptibility to immunotoxicants and autoimmune diseases. One important group of these expression factors are the retinoid-related orphan receptors. To assess compounds that may interfere with the retinoid-related orphan receptor gamma (ROR-gamma) transcription factor, a cell-based luciferase assay was used. The CHO cell-based assay utilizes a TET-inducible ROR expression factor and ROR response element-LUC reporter gene. Reporter gene activity was induced using Doxycycline Hyclate and measured after 16 hr incubation. Tet-on ROR gamma CHO cells were used to screen against the Tox21 10K compound library for ROR gamma antagonists by quantification of decreased reporter gene activity in terms of decreased luminescence.
Tox21 Assay Protocol Summary: Tet-on ROR gamma CHO cells were dispensed at 1,000 cells in 4 uL of culture medium per well into white wall/solid bottom 1536-well plates using a Multidrop Combi (Thermo Scientific, Waltham, MA) dispenser. Following incubation at 37 C and 5% CO2 for 4 hr, 23 nL of compounds dissolved in DMSO, positive controls or DMSO only were transferred by a Pintool station (Kalypsys, San Diego, CA) and after 2 hr incubation at 37 C, one ul of 1 uM (final concentration) of Doxycycline Hyclate was added to all the wells by using a Flying Reagent Dispenser (FRD) (Aurora Discovery, San Diego, CA). After 16 hr incubation at 37 C and 5% CO2, 5 uL of ONE-Glo reagent (Promega Corporation, Madison, WI) was added to each assay plate using FRD. After 30 min incubation at room temperature, luminescence was quantified on a ViewLux plate reader (Perkin Elmer, Waltham, MA).
Potency means the concentration at half of the fitted maximal effect.

Row | Compound | Potency | activity change, negative = inhibition
1 | CN(C)CCOC(c1ccccc1)c1ccccc1 | inactive | 
2 | O=S1(=O)OC(c2ccc(O)cc2)(c2ccc(O)cc2)c2ccccc21 | inactive | 
3 | CCCC[P+](CCCC)(CCCC)CCCC | inactive | 
4 | CCCCCCCCCCCCCCCC[N+](C)(C)Cc1ccccc1 | 56.2 µM (active) and 27.8 µM (active) and 13.3 µM (active) | 
5 | CCN(CC)C(=O)c1cccc(C)c1 | inactive | 
6 | CCOC(N)=O | inactive | 
7 | COc1cccc(O)c1O | 63.5 µM (active) | 
8 | NS(=O)(=O)O | inactive | 
9 | COc1ccc(C(Cl)=C(c2ccc(OC)cc2)c2ccc(OC)cc2)cc1 | 19.2 µM (active) | 
10 | CN1CCc2cccc3c2[C@H]1Cc1ccc(O)c(O)c1-3 | 27.6 µM (active) and 20.4 µM (active) and inactive | 
11 | Cc1cccc(C)c1 | inactive | 
12 | Cn1c(=O)c2c(ncn2C)n(C)c1=O | inactive | 
13 | F[B-](F)(F)F | inactive and 49.2 µM (active) | 
14 | CCCCCCc1ccc(O)cc1O | inactive | 
15 | Cc1ncc([N+](=O)[O-])n1CCO | inactive | 
16 | OC[C@H]1O[C@H](O[C@]2(CCl)O[C@H](CCl)[C@@H](O)[C@@H]2O)[C@H](O)[C@@H](O)[C@H]1Cl | inactive | 
17 | Nc1c2c(nc3ccccc13)CCCC2 | inactive | 
18 | CN(C)C(=S)SC(=S)N(C)C | 703 nM (active) and 770 nM (active) and 1.06 µM (active) | 
19 | CC(C)NCC(O)c1ccc(O)c(O)c1 (stereo not given) | inactive | 
20 | CN(N=O)C(=O)N[C@@H]1[C@@H](O)[C@H](O)[C@@H](CO)O[C@@H]1O | inactive | 

Row | Compound | Potency | activity change, negative = inhibition
21 | COc1ccc(CN(CCN(C)C)c2ccccn2)cc1 | inactive | 
22 | COc1ccc2cc(S(=O)(=O)N[C@H](CC(=O)N[C@H](Cc3ccc(CN4[C@H](C)CCC[C@@H]4C)cc3)C(=O)N(C)C(C)C)c3ccc4c(c3)OCO4)ccc2c1 | 13 µM (active) | 
23 | O=c1[nH]cc(F)c(=O)[nH]1 | 4.49 µM (active) and inactive | 
24 | C/C=C/C=C/C(=O)O | inactive | 
25 | Nc1ccc([N+](=O)[O-])cc1O | inactive | 
26 | C[C@](N)(Cc1ccc(O)c(O)c1)C(=O)O | inactive | 
27 | O=C1NS(=O)(=O)c2ccccc21 | inactive | 
28 | CS(=O)(=O)OCCCCOS(C)(=O)=O | inactive | 
29 | O=C1c2c(O)cccc2Cc2cccc(O)c21 | inactive | 
30 | NC(=O)n1c(O)c(C(=O)c2cccs2)c2cc(Cl)ccc21 | 6.68 µM (active) | 
31 | CC/C(=C(\c1ccccc1)c1ccc(OCCN(C)C)cc1)c1ccccc1 | 27.5 µM (active) [middle of 5 runs] | 
32 | CC(=O)Nc1c(I)c(NC(C)=O)c(I)c(C(=O)O)c1I | inactive | 
33 | Nc1ccc2c(c1)CN1C(=O)c3ccccc3C1=N2 |  | -8.87% [at 19 µM] (inactive)
34 | Oc1ccccc1 | inactive | 
35 | CC(=O)C(=O)O | inactive | 
36 | CCCCC1(COC(=O)CCC(=O)O)C(=O)N(c2ccccc2)N(c2ccccc2)C1=O | inactive | 
37 | CCCCOC(=O)c1ccc(O)cc1 | inactive | 
38 | CN[C@H]1CC[C@@H](c2ccc(Cl)c(Cl)c2)c2ccccc21 | inactive | 
39 | CCCCC(CC)C(=O)O (stereo not given) | inactive | 
40 | C=C(C)C(=O)OCC(C)O (stereo not given) | inactive | 
